From the supplement of paper PMC10849652
Targets with a hit are over-represented here; the source holds about 7,900 in all. About 0.6% of all pairs of compound and target were hits.

Tests used:
Assay in all cases: log2 fold change, soluble protein after heating vs DMSO (PISA); higher = thermal stabilisation; K562 cells, 10 uM, 30 min; active = over 0.2 and 3.5 SD of the protein, either way, in both replicates (recomputed)
[1] = compound: C1=CC=C(C=C1)[C@H](COC2=CC3=C(C=C2)NC(=O)N3)NC(=O)C4=CC=CN(C4=O)CC5=CC(=C(C=C5)F)F
Procedure, shortened: (§1)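 K562 cells at 2×10^6 cells/mL were given 10 μM compound for 30 min. Aliquots then went through 3 min of heating across 48°C-58°C, were pooled, and were extracted in PBS with 0.5% NP-40 at 4°C, and the supernatant after 21,000xg for 90 min was quantified by TMTpro 16plex LC-MS/MS with channel sums equalised. Thermal stability relative to control samples, from duplicates, is given as log2 fold change.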

[2] = compound: CC1=C(SC2=C1C(=N[C@H](C3=NN=C(N32)C)CC(=O)N)C4=CC=C(C=C4)Cl)C
Procedure, shortened: as §1

[3] = compound: CC1=C2C(=CC=C1)N=C(N(C2=O)C3=CC=CC=C3C)CN4C=NC5=C(N=CN=C54)N
Procedure, shortened: as §1

[4] = compound: Cc1sc2c(c1C)C(c1ccc(Cl)cc1)=N[C@@H](CC(=O)OC(C)(C)C)c1nnc(C)n1-2
Procedure, shortened: as §1

[5] = compound: c1ccc([C@@H]2C[C@H]2NC2CCNCC2)cc1
Procedure, shortened: as §1

Measured: log2 fold change

RCN3 (UniProt Q96D15)
inactive: [1] 0.016 | [2] 0.032 | [3] -0.061 | [4] -0.01 | [5] 0.023

SCAMP2 (UniProt H3BUB6)
inactive: [1] 0.03 | [2] -0.017 | [3] 0.308 | [4] 0.15 | [5] 0.135

RAD51 (UniProt Q06609)
Sequence of UniProt Q06609 (Q06609 whole entry, looked up): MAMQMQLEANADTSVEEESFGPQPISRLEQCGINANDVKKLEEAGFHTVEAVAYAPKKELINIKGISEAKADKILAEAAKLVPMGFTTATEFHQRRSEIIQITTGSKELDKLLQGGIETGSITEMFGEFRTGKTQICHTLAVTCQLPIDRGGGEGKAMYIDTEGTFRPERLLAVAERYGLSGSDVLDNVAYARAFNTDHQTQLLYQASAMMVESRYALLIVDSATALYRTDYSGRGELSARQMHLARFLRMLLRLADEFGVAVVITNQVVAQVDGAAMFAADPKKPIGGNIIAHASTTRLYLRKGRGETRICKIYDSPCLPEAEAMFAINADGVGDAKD
inactive: [1] -0.006 | [2] 0.142 | [3] -0.037 | [4] 0 | [5] -0.053

RPA1 (UniProt P27694)
inactive: [1] -0.032 | [2] 0.025 | [3] 0.087 | [4] -0.047 | [5] 0.011

RBM4 (UniProt Q9BWF3)
inactive: [1] -0.029 | [2] -0.074 | [3] -0.011 | [4] 0.009 | [5] 0.073

SEPTIN5 (UniProt Q99719)
Sequence of UniProt Q99719 (Q99719 whole entry, looked up): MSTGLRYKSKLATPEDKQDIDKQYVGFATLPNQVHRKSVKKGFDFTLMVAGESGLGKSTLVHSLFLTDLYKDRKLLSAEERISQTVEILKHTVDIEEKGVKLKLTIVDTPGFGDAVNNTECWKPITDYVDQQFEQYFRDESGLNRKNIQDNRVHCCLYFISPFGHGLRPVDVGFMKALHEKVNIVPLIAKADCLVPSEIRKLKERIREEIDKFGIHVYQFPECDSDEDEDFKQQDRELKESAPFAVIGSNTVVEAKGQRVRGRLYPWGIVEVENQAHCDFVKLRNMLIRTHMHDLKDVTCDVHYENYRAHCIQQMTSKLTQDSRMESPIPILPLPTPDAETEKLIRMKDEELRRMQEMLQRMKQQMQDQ
inactive: [1] -0.021 | [2] 0.069 | [3] 0.014 | [4] -0.045 | [5] -0.016

RPS9 (UniProt P46781)
inactive: [1] 0.073 | [2] -0.19 | [3] -0.24 | [4] 0.134 | [5] 0

SCAMP2 (UniProt O15127)
inactive: [1] 0.061 | [2] 0.026 | [3] -0.041 | [4] -0.105 | [5] -0.048

RIOK2 (UniProt Q9BVS4)
inactive: [1] 0.034 | [2] -0.038 | [3] -0.119 | [4] 0.116 | [5] -0.009

RELA (UniProt Q04206)
inactive: [1] -0.013 | [2] 0.056 | [3] 0.03 | [4] 0.031 | [5] 0.008

RBM22 (UniProt Q9NW64)
inactive: [1] 0.033 | [2] -0.022 | [3] -0.013 | [4] 0.027 | [5] 0.049

RAB3GAP2 (UniProt Q9H2M9)
inactive: [1] -0.023 | [2] -0.07 | [3] 0.051 | [4] 0.04 | [5] 0.001

RSRC2 (UniProt Q7L4I2)
Sequence of UniProt Q7L4I2 (Q7L4I2 whole entry, looked up): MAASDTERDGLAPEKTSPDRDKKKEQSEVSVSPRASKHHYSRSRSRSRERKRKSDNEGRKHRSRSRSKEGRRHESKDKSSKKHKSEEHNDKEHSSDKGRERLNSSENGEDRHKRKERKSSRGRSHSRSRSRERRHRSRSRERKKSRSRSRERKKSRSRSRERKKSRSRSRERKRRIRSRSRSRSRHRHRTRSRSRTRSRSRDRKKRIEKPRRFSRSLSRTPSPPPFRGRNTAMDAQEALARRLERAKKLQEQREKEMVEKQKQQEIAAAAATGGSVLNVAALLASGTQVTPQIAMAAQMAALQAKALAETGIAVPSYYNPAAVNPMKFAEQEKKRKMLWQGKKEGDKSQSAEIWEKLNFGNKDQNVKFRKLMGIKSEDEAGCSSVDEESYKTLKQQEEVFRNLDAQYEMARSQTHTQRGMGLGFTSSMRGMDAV
inactive: [1] 0.034 | [2] 0 | [3] -0.045 | [4] 0.022 | [5] 0.085

SCAF11 (UniProt Q99590)
inactive: [1] -0.104 | [2] -0.098 | [3] 0.021 | [4] 0.064 | [5] 0.016

RNF187 (UniProt Q5TA31)
inactive: [1] -0.047 | [2] 0.07 | [3] -0.033 | [4] -0.083 | [5] -0.033

RPS6KA3 (UniProt P51812)
Sequence of UniProt P51812 (P51812 whole entry, looked up): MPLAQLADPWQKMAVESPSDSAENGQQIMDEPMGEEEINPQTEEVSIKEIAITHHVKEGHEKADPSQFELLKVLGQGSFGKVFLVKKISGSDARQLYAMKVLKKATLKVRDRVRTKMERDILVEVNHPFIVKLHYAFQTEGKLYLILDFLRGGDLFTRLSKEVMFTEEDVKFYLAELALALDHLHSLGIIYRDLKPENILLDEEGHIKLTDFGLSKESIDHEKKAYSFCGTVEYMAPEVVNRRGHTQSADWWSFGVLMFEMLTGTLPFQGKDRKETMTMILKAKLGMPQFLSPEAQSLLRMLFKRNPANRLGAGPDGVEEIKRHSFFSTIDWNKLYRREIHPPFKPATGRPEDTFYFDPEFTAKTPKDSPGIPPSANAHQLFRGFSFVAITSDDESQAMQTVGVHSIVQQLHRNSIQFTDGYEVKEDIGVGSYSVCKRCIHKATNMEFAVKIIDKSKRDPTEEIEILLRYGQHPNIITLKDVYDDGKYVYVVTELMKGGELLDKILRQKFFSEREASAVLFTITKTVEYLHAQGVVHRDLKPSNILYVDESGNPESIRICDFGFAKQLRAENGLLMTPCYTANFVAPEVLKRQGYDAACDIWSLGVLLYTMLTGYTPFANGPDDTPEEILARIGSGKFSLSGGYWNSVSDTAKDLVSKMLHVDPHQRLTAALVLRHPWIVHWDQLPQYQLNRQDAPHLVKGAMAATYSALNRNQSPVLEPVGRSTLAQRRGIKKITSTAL
inactive: [1] -0.044 | [2] 0.05 | [3] 0.036 | [4] -0.034 | [5] -0.006

ROCK1 (UniProt Q13464)
inactive: [1] -0.017 | [2] 0.027 | [3] 0.032 | [4] -0.018 | [5] -0.015

SCLT1 (UniProt Q96NL6)
Sequence of UniProt Q96NL6 (Q96NL6 whole entry, looked up): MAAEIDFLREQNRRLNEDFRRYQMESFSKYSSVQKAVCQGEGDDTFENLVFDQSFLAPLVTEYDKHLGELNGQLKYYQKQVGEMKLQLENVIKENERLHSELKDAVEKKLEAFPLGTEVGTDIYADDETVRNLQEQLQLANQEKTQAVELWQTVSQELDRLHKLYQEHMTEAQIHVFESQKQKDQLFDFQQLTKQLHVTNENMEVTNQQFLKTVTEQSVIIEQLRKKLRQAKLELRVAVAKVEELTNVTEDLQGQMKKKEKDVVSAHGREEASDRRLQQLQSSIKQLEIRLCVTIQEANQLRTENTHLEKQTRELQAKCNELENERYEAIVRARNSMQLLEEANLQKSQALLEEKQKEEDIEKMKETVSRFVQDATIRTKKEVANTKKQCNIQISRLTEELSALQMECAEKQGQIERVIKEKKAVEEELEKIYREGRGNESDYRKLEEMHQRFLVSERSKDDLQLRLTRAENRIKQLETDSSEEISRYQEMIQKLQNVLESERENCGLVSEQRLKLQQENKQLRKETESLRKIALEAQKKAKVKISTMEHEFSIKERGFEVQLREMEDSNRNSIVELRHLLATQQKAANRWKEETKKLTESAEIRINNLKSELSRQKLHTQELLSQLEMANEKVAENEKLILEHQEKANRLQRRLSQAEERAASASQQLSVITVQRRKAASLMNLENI
inactive: [1] 0.078 | [2] 0.215 | [3] 0.222 | [4] 0.001 | [5] -0.039

RDH11 (UniProt Q8TC12)
inactive: [1] 0.258 | [2] 0.06 | [3] 0.266 | [4] 0.115 | [5] -0.058

RBBP6 (UniProt Q7Z6E9)
Sequence of UniProt Q7Z6E9 (Q7Z6E9 whole entry, looked up): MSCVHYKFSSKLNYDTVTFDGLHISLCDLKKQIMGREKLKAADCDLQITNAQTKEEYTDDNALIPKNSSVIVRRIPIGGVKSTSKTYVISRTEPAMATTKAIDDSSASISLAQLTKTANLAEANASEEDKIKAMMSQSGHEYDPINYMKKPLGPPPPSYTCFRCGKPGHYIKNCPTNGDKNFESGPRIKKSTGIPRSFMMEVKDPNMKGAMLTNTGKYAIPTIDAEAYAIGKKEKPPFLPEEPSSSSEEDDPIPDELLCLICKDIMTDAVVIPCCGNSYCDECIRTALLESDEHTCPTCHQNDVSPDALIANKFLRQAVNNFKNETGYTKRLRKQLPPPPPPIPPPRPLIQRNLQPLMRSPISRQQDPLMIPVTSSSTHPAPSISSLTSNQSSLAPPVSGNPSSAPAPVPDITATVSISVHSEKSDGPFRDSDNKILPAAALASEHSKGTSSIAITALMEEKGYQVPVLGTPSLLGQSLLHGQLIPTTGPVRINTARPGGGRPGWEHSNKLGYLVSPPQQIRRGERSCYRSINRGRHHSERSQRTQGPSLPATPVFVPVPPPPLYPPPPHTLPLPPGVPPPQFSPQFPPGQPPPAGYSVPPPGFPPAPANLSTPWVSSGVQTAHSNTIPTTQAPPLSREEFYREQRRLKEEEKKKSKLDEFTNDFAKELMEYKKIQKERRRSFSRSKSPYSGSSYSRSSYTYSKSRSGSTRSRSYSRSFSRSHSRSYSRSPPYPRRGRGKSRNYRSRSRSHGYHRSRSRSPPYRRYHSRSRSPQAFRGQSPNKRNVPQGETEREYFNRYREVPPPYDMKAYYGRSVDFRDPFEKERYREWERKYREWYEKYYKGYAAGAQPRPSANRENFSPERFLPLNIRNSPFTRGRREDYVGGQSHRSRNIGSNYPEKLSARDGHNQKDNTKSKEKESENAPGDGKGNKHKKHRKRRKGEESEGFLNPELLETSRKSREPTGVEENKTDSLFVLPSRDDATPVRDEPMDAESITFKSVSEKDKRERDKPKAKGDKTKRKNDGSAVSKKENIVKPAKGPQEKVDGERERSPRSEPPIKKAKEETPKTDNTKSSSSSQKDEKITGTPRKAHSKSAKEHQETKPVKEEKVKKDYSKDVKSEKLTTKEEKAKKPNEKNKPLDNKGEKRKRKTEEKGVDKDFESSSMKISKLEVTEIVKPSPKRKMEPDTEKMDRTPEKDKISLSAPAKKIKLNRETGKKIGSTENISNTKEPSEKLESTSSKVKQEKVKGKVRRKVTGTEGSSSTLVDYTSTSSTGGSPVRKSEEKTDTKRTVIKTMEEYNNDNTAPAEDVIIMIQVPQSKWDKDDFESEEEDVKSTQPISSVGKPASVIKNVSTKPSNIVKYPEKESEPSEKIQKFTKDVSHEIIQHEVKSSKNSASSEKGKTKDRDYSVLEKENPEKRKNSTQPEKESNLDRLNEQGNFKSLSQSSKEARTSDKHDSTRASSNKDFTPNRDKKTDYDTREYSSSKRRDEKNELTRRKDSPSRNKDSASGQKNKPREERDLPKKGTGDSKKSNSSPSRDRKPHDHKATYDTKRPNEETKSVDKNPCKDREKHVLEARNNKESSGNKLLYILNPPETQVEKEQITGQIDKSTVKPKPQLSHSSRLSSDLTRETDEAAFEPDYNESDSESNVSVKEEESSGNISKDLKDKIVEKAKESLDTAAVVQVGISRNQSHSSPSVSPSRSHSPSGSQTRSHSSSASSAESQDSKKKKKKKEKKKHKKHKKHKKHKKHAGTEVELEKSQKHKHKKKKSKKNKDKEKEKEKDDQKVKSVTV
inactive: [1] 0.094 | [2] 0.119 | [3] -0.017 | [4] 0.066 | [5] -0.32

RARS (UniProt P54136)
inactive: [1] -0.057 | [2] -0.081 | [3] -0.02 | [4] 0.169 | [5] 0.024

RBM12 (UniProt Q9NTZ6)
inactive: [1] -0.039 | [2] 0.023 | [3] 0.077 | [4] -0.064 | [5] -0.006

RCOR3 isoform 3 (UniProt Q9P2K3)
inactive: [1] -0.139 | [2] 0.087 | [3] 0.111 | [4] -0.06
active: [5] 1.27

RMC1 (UniProt Q96DM3)
Sequence of UniProt Q96DM3 (Q96DM3 whole entry, looked up): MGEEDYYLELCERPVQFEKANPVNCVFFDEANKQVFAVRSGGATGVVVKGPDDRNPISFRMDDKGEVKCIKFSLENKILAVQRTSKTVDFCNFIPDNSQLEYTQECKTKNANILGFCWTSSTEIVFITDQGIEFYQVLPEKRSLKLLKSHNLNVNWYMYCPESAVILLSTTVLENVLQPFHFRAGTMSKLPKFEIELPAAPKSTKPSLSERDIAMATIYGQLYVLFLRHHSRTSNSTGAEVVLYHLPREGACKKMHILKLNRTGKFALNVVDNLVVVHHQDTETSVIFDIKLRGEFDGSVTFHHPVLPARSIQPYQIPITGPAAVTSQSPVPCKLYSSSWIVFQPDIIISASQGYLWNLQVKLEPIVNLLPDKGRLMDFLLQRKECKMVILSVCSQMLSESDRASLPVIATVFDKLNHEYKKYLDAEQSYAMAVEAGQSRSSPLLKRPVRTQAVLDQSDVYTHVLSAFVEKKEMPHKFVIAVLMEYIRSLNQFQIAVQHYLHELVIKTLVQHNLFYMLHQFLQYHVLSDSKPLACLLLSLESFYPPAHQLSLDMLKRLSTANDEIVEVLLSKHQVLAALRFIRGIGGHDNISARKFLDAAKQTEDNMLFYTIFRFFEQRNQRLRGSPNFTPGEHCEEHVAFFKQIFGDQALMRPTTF
inactive: [1] -0.009 | [2] 0.064 | [3] 0.1 | [4] 0.019 | [5] 0.063

RTF2 (UniProt Q9BY42)
inactive: [1] 0.054 | [2] -0.009 | [3] 0.068 | [4] -0.038 | [5] 0.045

RABGAP1L isoform 3 (UniProt Q5R372)
inactive: [1] 0.007 | [2] 0.024 | [3] 0.033 | [4] -0.015 | [5] -0.005

RAVER1 (UniProt E9PAU2)
inactive: [1] -0.138 | [2] -0.204 | [3] 0.283 | [4] -0.19 | [5] 0.053

SLC18B1 (UniProt Q6NT16)
inactive: [1] 0.015 | [2] 0.028 | [3] 0.061 | [4] 0.009 | [5] -0.039

RPS16 (UniProt P62249)
inactive: [1] 0.049 | [2] -0.149 | [3] -0.192 | [4] 0.043 | [5] -0.003

SENP6 (UniProt Q9GZR1)
inactive: [1] 0.023 | [2] 0.014 | [3] 0.048 | [4] 0.022 | [5] 0.056

RPTOR (UniProt Q8N122)
inactive: [1] -0.022 | [2] -0.015 | [3] 0.095 | [4] -0.02 | [5] 0.032
